# Laboratory results taken from PubChem BioAssay AID1273 (Columbia University Molecular Screening Center, 2008).
# Among all 130,000 compounds or so, about 1,200 (0.92%) were called active.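 How the source made its calls: active means inhibition above the mean plus 3 SD, with well images judged a real hit on visual review (cut at about 60% in these data, passing the limit was not always enough); inconclusive means inhibition over the cutoff but images rejected on review; inactive means inhibition not above the cutoff.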 Only a selection was taken, and actives are over-represented in it overall.
# Assay: insulin gene promoter suppression in islet cells – imaging, TRM-6 cells (human fetal islet line), eGFP reporter, cell count, primary screen (AID 1273;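 on normalized cell count: cells exposed to compound for 48 h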)
# Settings: at 2 µM, reporter expression induced with tamoxifen; inhibition: stronger effect = higher value; normalized cell count: measured here: cell count, toxicity
Compound,inhibition,normalized cell count
COC(=O)c1ccc(Cc2ccccc2)o1,92.9% (active),83.1%
O=C(Cc1cccc2ccccc12)NCCC1=CCCCC1,-22.2% (inactive),92.7%
CCCc1nc2scc(-c3ccc(C)cc3)c2c(=O)n1N,81.5% (active),78.3%
CC1(C)CC(=O)c2cnc3nc4ccccc4n3c2C1,76.2% (active),56.3%
Cc1ccc(C(=O)/C=C/c2c(C)nn(-c3ccccc3)c2Cl)cc1,-16.7% (inactive),102%
Cc1ccc(OCCCn2c(=O)oc3ccccc32)cc1,-26.7% (inactive),84.1%
NC(=S)N/N=C/c1ccc([N+](=O)[O-])cc1,-36.4% (inactive),109%
O=C(CC1C(=O)NCCN1Cc1ccc(-c2ccccc2)cc1)NCc1ccncc1 (centres undefined),0% (inactive),65.4%
O=C(Nc1ccc(F)cc1)N1CCCC(c2nc3c(nnn3Cc3ccccc3Cl)c(=O)[nH]2)C1 (centres undefined),-42.9% (inactive),122%
COc1cc(OC)cc(-c2nnc(N(C)C(=O)c3ccncc3)s2)c1,36.4% (inactive),156%
COc1ccc(OC)c(NC(=O)CCN2CCC(C)CC2)c1,34.2% (inactive),86.9%
O=[N+]([O-])c1ccc(N2CCN(S(=O)(=O)c3ccc4ccccc4c3)CC2)cc1NCc1ccco1,-18.5% (inactive),121%
COc1ccc(S(=O)(=O)Nc2c(C)n(C)n(-c3ccccc3)c2=O)cc1,22.7% (inactive),104%
O=c1c(Cl)c(NC2CC2)cnn1-c1ccccc1,-85% (inactive),114%
CCCCNC(=O)N1CCN(S(C)(=O)=O)CC1,-42.9% (inactive),86.1%
CCCN(CC(=O)Nc1ccccc1C)C(=O)c1cc(=O)[nH]c2ccccc12,-38.5% (inactive),49.2%
C=C(Br)Cn1c(CCCC)nc2ccccc21,85.7% (active),72.7%
CN(C)/C=C(/C(=O)c1ccccc1Cl)S(C)(=O)=O,75% (active),84.2%
CCOC(=O)C1(Cc2cccc(OC)c2)CCN(C(C)CC(C)(C)O)CC1 (centres undefined),-275% (inactive),102%
Cc1cccc(N(C(=O)c2ccc(CN3CCOCC3)o2)C(C(=O)NC2CCCCC2)c2ccc(F)cc2)c1 (centres undefined),87.5% (active),98.6%
CCN(CC)Cc1c(C(=O)OC)nnn1-c1nonc1N,72.4% (active),14.1%
Cc1ccc(CC(=O)Nc2cccc(C#N)c2)cc1,-16.7% (inactive),153%

Compound,inhibition,normalized cell count
COc1ccc([N+](=O)[O-])cc1NC(=O)COC(=O)/C=C/c1ccco1,-14.3% (inactive),128%
Nc1ccc(-c2nnc(-c3ccc(-c4ccccc4)cc3)o2)cc1,46.7% (inactive),46.6%
O=c1c([N+](=O)[O-])cc(C(F)(F)F)cn1Cc1cccc(Cl)c1,-10.7% (inactive),66.7%
COC(=O)C(NS(=O)(=O)c1ccc(F)cc1)c1ccccc1 (centres undefined),-16.3% (inactive),140%
CCOC(=O)c1c(C)[nH]c(C2=NNC(=NC(C)COC)SC2)c1C (centres undefined),31.2% (inactive),87.8%
CCc1nnc(NS(=O)(=O)c2ccc(NC(=S)NC(=O)c3cccs3)cc2)s1,-11.1% (inactive),96.4%
Cc1nc2ccccc2cc1O,67.9% (active),57.9%
Cc1cc(C)c2c(n1)nn1c(N3CCOCC3)cc(C)nc21,74.3% (active),60.7%
COc1cccc(NC(=O)C2CCCN2C(=O)OCc2ccccc2)c1 (centres undefined),-34.4% (inactive),106%
Cc1cc(NC(=O)CSc2nc3ccccc3n2CC(C)C)no1,-41.7% (inactive),96.4%
CNS(=O)(=O)c1ccc(NC(=O)C2CC(=O)N(c3ccc(Cl)cc3)C2)cc1 (centres undefined),63.6% (inactive),32.9%
Cc1ccc(S(=O)(=O)c2ccc(Oc3ccccc3)cc2)cc1,-87.1% (inactive),116%
S=C(NCc1cccnc1)Nc1ccc(Cl)cc1Cl,-31.6% (inactive),122%
C=C(C)Cn1c(C)cc(C)c(S(=O)(=O)c2ccccc2C)c1=O,78.4% (active),40.9%
Cc1ccc(O)c(-c2cc(C(=O)NCc3ccccc3)[nH]n2)c1,7.14% (inactive),81.6%
CCOC(=O)c1sc(NC(=O)CSc2nc(O)c(Cc3ccccc3)c(=O)[nH]2)nc1C,-50% (inactive),56.7%
Cc1cc(C#N)c(SCC(N)=O)nc1-c1ccc(F)cc1,14.3% (inactive),121%
COc1cccc(NC(=O)c2ccc(Cn3cc([N+](=O)[O-])cn3)o2)c1,-11.1% (inactive),79.5%
CCCCCN1CC(O)=C(c2ccccc2)C1=N,9.59% (inactive),61.8%
CCOC(=O)c1ccc(NNC(C)=O)c([N+](=O)[O-])c1,-68.4% (inactive),62.3%
CC(=O)c1ccc(N2CCN(S(=O)(=O)c3c(C)[nH]c(=O)[nH]c3=O)CC2)cc1,-10% (inactive),114%
Cc1ccc(S(=O)(=O)N(C)C)cc1NC(=O)COC(=O)C1COc2ccccc2O1 (centres undefined),-44.4% (inactive),51.1%

Compound,inhibition,normalized cell count
COc1cc(NC(=O)c2cccs2)ccc1NC(=O)c1ccccc1Cl,20% (inactive),118%
CCc1ccc(NC(=O)c2ccc(Cn3cc([N+](=O)[O-])cn3)cc2)cc1,6.25% (inactive),63.8%
COC(=O)NNC1=CC(=O)CC(C)(C)C1,-26.7% (inactive),74.6%
COc1ccccc1C1=Nc2cccc3cccc(c23)N1,-6.67% (inactive),113%
N/C(=N\OC(=O)Cc1ccccc1[N+](=O)[O-])c1ccc(Br)cc1,7.69% (inactive),129%
O=C(c1snnc1-c1ccccc1)N1CCOCC1,-30.2% (inactive),64.9%
COCC(=O)Nc1ccc(Br)cc1,73.3% (active),43.9%
O=[N+]([O-])c1ccccc1NCc1ccccc1Cl,33.3% (inactive),123%
Cc1nc(NC(=O)CN(C)S(=O)(=O)c2ccc(Cl)cc2)sc1C,80% (active),67.9%
Cn1cc([N+](=O)[O-])c(C(=O)Nc2cnn(Cc3ccc(F)cc3)c2)n1,69.2% (active),112%
COc1ccc(C2CC(c3cccs3)=NN2C(=O)CSc2nncs2)cc1OC (centres undefined),66.7% (inactive),95.8%
O=C(CSc1nnnn1C1CCCC1)Nc1ccc2c(c1)OCCO2,73.3% (active),70.4%
Cc1cccc(N2CC(C)Cn3c2nc2c3c(=O)n(CC(=O)OCc3ccccc3)c(=O)n2C)c1 (centres undefined),87.5% (active),63.7%
CN(C)/C=C(/C(=O)c1ccc(F)cc1)S(=O)(=O)c1ccc(F)cc1,50% (inactive),124%
Cc1ccc(NC(=O)N2CCC(c3nc4c(nnn4Cc4c(F)cccc4Cl)c(=O)[nH]3)CC2)cc1,6.25% (inactive),107%
Brc1ccc(-c2nnc(-c3ccccc3)o2)o1,19.1% (inactive),142%
Cn1c(N)c(C(=O)COC(=O)c2cnc(Cl)c(Cl)c2)c(=O)n(C)c1=O,-42.9% (inactive),106%
CCOC(=O)c1nnn(-c2nonc2-n2cccc2)c1CN1CCC(C(=O)OCC)CC1,13.9% (inactive),99.3%
CCOC(=O)c1cc2ccccc2nc1C,57.1% (inactive),47.1%
O=c1[nH]c(CN2CCOCC2)nc2scc(-c3ccccc3)c12,25% (inactive),148%
CCSc1ccccc1C(=O)Nc1ccc2c(c1)OCO2,-63.2% (inactive),84.3%
O=C(C1CCCO1)N1CCN(C(=S)NC2CC2)CC1 (centres undefined),-29.4% (inactive),80.6%

Compound,inhibition,normalized cell count
CN(C)c1ccc(/C=N\S(=O)(=O)c2ccccc2)cc1,-39.5% (inactive),46.9%
COc1cc(NC(=O)COC(=O)c2cnc(C)cn2)c(C)cc1[N+](=O)[O-],27.3% (inactive),90.4%
Cc1onc(-c2ccccc2)c1C(=O)N1CCOCC1,-90% (inactive),78.8%
C#CCOCCOCCOCCNc1nc(N2CCN(C(=O)[C@H](C(C)C)n3cc(CCO)nn3)CC2)nc(N2CCN(C(=O)[C@H](C(C)C)n3cc(CCO)nn3)CC2)n1,50% (inactive),117%
Cc1nc([N+](=O)[O-])c(NCCCO)n1Cc1ccccc1,50% (inactive),125%
Cc1ccc(N(C(=O)c2ccc(CN3CCOCC3)o2)C(C(=O)NCCC(C)C)c2cccs2)c(C)c1 (centres undefined),8.11% (inactive),114%
COc1cccc2cc(S(=O)(=O)c3ccc(C)cc3)/c(=N/NS(=O)(=O)c3ccc(C)cc3)oc12,27.3% (inactive),139%
COCCCNC(=S)NNC(=O)C(O)(c1ccccc1)c1ccccc1,-89.5% (inactive),100%
CN(C)/C=C(/C(=O)c1ccccc1)S(=O)(=O)c1ccc(Cl)cc1,-23.8% (inactive),70.5%
CCC(=O)N1CCC(C(N)=O)(N2CCCCC2)CC1,33.3% (inactive),108%
Cc1ccc(NC(=O)CCN2CCc3ccccc3C2)cc1,28.6% (inactive),64.3%
Cc1ccc(O/C=C2\OC(=O)c3ccccc32)cc1,81.2% (active),93%
O=C(CN1CCSCC1)N/N=C/c1ccc(Cl)cc1,35.3% (inactive),92.4%
COCn1c(COc2ccccc2)nc2ccccc21,30% (inactive),132%
CCCN(CC(=O)Nc1ccc(OC)c(OC)c1)CC(=O)Nc1ccc(F)c(F)c1F,-25% (inactive),134%
Cc1cc(C)c2c(n1)nn1c(N3CCN(c4cccc(Cl)c4)CC3)cc(C)nc21,-82.8% (inactive),99.8%
Cc1ccc(N/C=C/C(=O)c2ccccc2)cc1C,7.69% (inactive),107%
COc1ccc(N2CCN(c3ccc([N+](=O)[O-])cc3Cl)CC2)cc1,7.69% (inactive),106%
CN(C)C=NC(=O)c1cccn1-c1ncc(C(F)(F)F)cc1Cl,31.2% (inactive),84.7%
CCn1c(SCc2ccccc2)nc2c(c1=O)SCC2,48.6% (inactive),108%
Cc1ccc(NC(=O)CSc2nnc(-c3cnccn3)n2Cc2ccco2)cc1C,-21.6% (inactive),100%
